Records with an inconclusive call do not appear. Active and inactive are the calls of the source. Calls come from the whole dose curve; as a rule, active = well fitted cell-killing curve with a large enough effect; inconclusive = small, poorly fitted or top-dose-only effect, or effect the other way; inactive = flat fitted curve, though single readings scatter.
% is set by controls: 0 for no effect and ±100 for the full control effect; potency is the fitted concentration of half-maximal effect.

The first experiment relates to Hek293T. Briefly: Primary qHTS to identify gynecologic anti-cancer compounds using libraries of approved drugs and bioactive compounds (AID 1345084). Note: nearly all actives have a fitted effect of over 55% in size. The conditions noted are these: Gynecologic cancer cell panel viability, ATPlite luminescence, 48 h, control line for the selectivity index; series mostly up to 57.5 µM; activity change, negative = cytotoxicity: at the top concentration. In a few lines:
(§1)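 Cells, 1,000 per well, were allowed to settle for 16 h at 37 C before compound addition. Five concentrations were tested for 48 h, and viability was read by ATPlite luminescence after 15 min at room temperature.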
On the technique in general: Quantitative high-throughput screening tests each substance at several concentrations.
With `Oc1ccc(Nc2nc(-c3ccc(Cl)cc3)cs2)cc1`, the “activity change, negative = cytotoxicity” value is -8.98% (inactive).

Regarding `OCC(Cc1ccccc1)Nc1nc(Oc2ccc3c(c2)CCC3)nc2c1ncn2Cc1ccc(-c2ccccc2)cc1` (configuration not stated), the “activity change, negative = cytotoxicity” value is -29.8% (inactive).

With `Cc1cc2nc(NCCCO)n(CC(=O)c3cc(C(C)(C)C)c(O)c(C(C)(C)C)c3)c2cc1C`, the “activity change, negative = cytotoxicity” value is -4.6% (inactive).

Consider `CC[C@H](CO)Nc1nc(Nc2cccc(-c3ccccn3)c2)c2ncn(C(C)C)c2n1`, for which the “activity change, negative = cytotoxicity” value was 2.09% (inactive).

Consider `Cc1ccccc1C(=O)Nc1ccc(C(=O)N2CCC[C@@H](O)c3cc(Cl)ccc32)c(C)c1`, for which the “activity change, negative = cytotoxicity” value is -9.92% (inactive).

Turning to `CCCCn1c(-c2ccccc2)nc(-c2ccccc2)c1CN(Cc1ccc2c(c1)OCO2)Cc1ccc2c(c1)OCO2`, the “activity change, negative = cytotoxicity” value was 0.798% (inactive).

`O=C(NC(NC(=S)Nc1ccc(F)c([N+](=O)[O-])c1)C(Cl)(Cl)Cl)C(c1ccccc1)c1ccccc1` (configuration not stated): the “activity change, negative = cytotoxicity” value is -0.478% [at 25.3 µM] (inactive).

`OCC(CO)(CO)NCC(O)Cn1c2ccc(Cl)cc2c2cc(Cl)ccc21` (configuration not stated): the “activity change, negative = cytotoxicity” value was -0.793% (inactive).

As for `COCCOCCOc1ccc(C2=N[C@@](C)(C(=O)O)CS2)c(O)c1`, the “activity change, negative = cytotoxicity” value is -20% (inactive).

Consider `CC(=O)C1=C(O)C2c3c[nH]c4cccc(c34)CC2C(C)(C)N(C)C1=O` (configuration not stated), for which the “activity change, negative = cytotoxicity” value was 1.63% (inactive).

Regarding `CC(C)N(CCCNC(=O)Nc1ccc(C(C)(C)C)cc1)C[C@H]1O[C@@H](n2cc(Br)c3c(N)ncnc32)[C@H](O)[C@@H]1O`, the “activity change, negative = cytotoxicity” value was 2.07% (inactive).

Regarding `O=C(c1ccc(F)c(F)c1Nc1ccc(I)cc1F)N1CC(O)(C2CCCCN2)C1` (configuration not stated), the “activity change, negative = cytotoxicity” value is -32.3% (inactive).

On to `O=[N+]([O-])c1ccc(-[n+]2nc(-c3ccccc3)nn2-c2ccc(I)cc2)cc1`, for which the “activity change, negative = cytotoxicity” value is 2.56% (inactive).

`CC(=O)N[C@@H](CC(=O)O)C(=O)N[C@@H](CCC(=O)O)C(=O)N[C@H](C(=O)N[C@@H](CC(=O)O)C(=O)Nc1ccc2c(C)cc(=O)oc2c1)C(C)C`: the “activity change, negative = cytotoxicity” value is -0.214% (inactive).

For the compound `COc1ccccc1NC(=O)Nc1ccc2ccccc2c1`, the “activity change, negative = cytotoxicity” value is -5.01% (inactive).

With `CN1CCN(C(=O)c2ccc(Nc3nccc(-c4cccs4)n3)cc2Cl)CC1`, the “activity change, negative = cytotoxicity” value is -6.27% (inactive).

Regarding `Cn1cc(-c2cnc3ccc4ccc(CS(=O)(=O)NCc5ccccn5)cc4c(=O)c3c2)cn1`, the “activity change, negative = cytotoxicity” value was -2.75% (inactive).

On to `C=C(C)[C@@H]1CC[C@]2(C(=O)O)CC[C@]3(C)C(CCC4[C@@]5(C)C[C@@H](O)[C@H](O)C(C)(C)C5CC[C@]43C)C12` (some centres not stated), for which the “activity change, negative = cytotoxicity” value was -10.8% [at 25.3 µM] (inactive).

Turning to `CCN(CCCOc1ccc2c(Nc3cc(CC(=O)Nc4cccc(F)c4)[nH]n3)ncnc2c1)CCOP(=O)(O)O`, the “activity change, negative = cytotoxicity” value was 2.48% (inactive).

With `CCS(=O)(=O)N(Cc1cccnc1)c1cccc(-c2ccc(C#N)cc2)c1`, the “activity change, negative = cytotoxicity” value is 2.53% (inactive).

Regarding `CC(C)CCC[C@@H](C)[C@H]1CC[C@H]2[C@@H]3CC=C4C[C@@H](OC(=O)NCCN(C)C)CC[C@]4(C)[C@H]3CC[C@]12C`, the “activity change, negative = cytotoxicity” value is -2.9% (inactive).

With `C=C1[C@@H](C)[C@H]2[C@H](Cc3c[nH]c4ccccc34)NC(=O)[C@]23C(=O)/C=C/C(=O)[C@H](O)/C(C)=C\[C@@H](C)C/C=C/[C@H]3[C@@H]1O`, the “activity change, negative = cytotoxicity” value is -24.1% [at 25.3 µM] (inactive).

Take `CC(C)(C)c1ccc(CNC(=S)NCc2ccc(NS(C)(=O)=O)c(F)c2)cc1`: the “activity change, negative = cytotoxicity” value is -17.8% (inactive).

As to `CNCc1ccc(C)c(NC(=O)c2ccc(Nc3nc(-c4ccccc4)c4ccccc4n3)cc2)c1`, the “activity change, negative = cytotoxicity” value is 0.413% (inactive).

Consider `CC1CCC(n2c3cnccc3c3cnc(Nc4ccc5c(n4)CCN(C(=O)CO)C5)nc32)CC1` (configuration not stated), for which the “activity change, negative = cytotoxicity” value is 0.211% (inactive).

The test system of another experiment is JEG-3. The experiment is described as above. The conditions noted are these: Gynecologic cancer cell panel viability, ATPlite luminescence, 48 h; series mostly up to 57.5 µM; activity change, negative = cytotoxicity: at the top concentration. In short, it runs like this: as §1
For orientation: Cellular ATP, detected with luciferase, serves as a proxy for viable cell number.
As for `C=C1C(=O)O[C@@H]2CC(C)=C([C@@H](C)CCCO)[C@@H](OC(=O)C(C)C)[C@H]12`, the “activity change, negative = cytotoxicity” value is -23.7% [at 38.5 µM] (inactive).

On to `Oc1ccc(Nc2nc(-c3ccc(Cl)cc3)cs2)cc1`, for which the “activity change, negative = cytotoxicity” value is -0.439% (inactive).

With `Nc1ncnc2c1ncn2[C@@H]1O[C@H](CO)C[C@H]1O`, the “activity change, negative = cytotoxicity” value was -15.8% (inactive).

Take `Cc1cc2nc(NCCCO)n(CC(=O)c3cc(C(C)(C)C)c(O)c(C(C)(C)C)c3)c2cc1C`: the “activity change, negative = cytotoxicity” value was 19.1% (inactive).

For the compound `CC1(C)CC23[C@@H]4CC(=O)[C@@H]2COC(=O)[C@@H]3CC[C@H]41`, the “activity change, negative = cytotoxicity” value is 1.98% (inactive).

On to `CC[C@H](CO)Nc1nc(Nc2cccc(-c3ccccn3)c2)c2ncn(C(C)C)c2n1`, for which the “activity change, negative = cytotoxicity” value was 0.936% (inactive).

Turning to `Cc1ccccc1C(=O)Nc1ccc(C(=O)N2CCC[C@@H](O)c3cc(Cl)ccc32)c(C)c1`, the “activity change, negative = cytotoxicity” value is -0.134% (inactive).

Regarding `CCCCn1c(-c2ccccc2)nc(-c2ccccc2)c1CN(Cc1ccc2c(c1)OCO2)Cc1ccc2c(c1)OCO2`, the “activity change, negative = cytotoxicity” value is -27.4% (inactive).

Turning to `CCOC(=O)c1cccc(CNc2ccc(N(C)C(=O)Nc3ccccc3)cc2)c1`, the “activity change, negative = cytotoxicity” value is -6.55% (inactive).

Take `CC1CCN(C(c2ccc(F)cc2)c2ccc(C(C)C(=O)O)cc2-c2ccc(C(F)(F)F)cc2)CC1` (configuration not stated): the “activity change, negative = cytotoxicity” value was -2.45% (inactive).

Consider `O=C(NC(NC(=S)Nc1ccc(F)c([N+](=O)[O-])c1)C(Cl)(Cl)Cl)C(c1ccccc1)c1ccccc1` (configuration not stated), for which the “activity change, negative = cytotoxicity” value was -1.57% [at 25.3 µM] (inactive).

Consider `COc1ccc(CNC(=O)Nc2ncc([N+](=O)[O-])s2)cc1`, for which the “activity change, negative = cytotoxicity” value was -9.67% (inactive).

For the compound `OCC(CO)(CO)NCC(O)Cn1c2ccc(Cl)cc2c2cc(Cl)ccc21` (configuration not stated), the “activity change, negative = cytotoxicity” value was 13.7% (inactive).

As for `COCCOCCOc1ccc(C2=N[C@@](C)(C(=O)O)CS2)c(O)c1`, the “activity change, negative = cytotoxicity” value was -19.9% (inactive).

With `C=C(C)C(=O)O[C@H]1[C@H]2C(=C)C(=O)O[C@@H]2C[C@@H](C)/C=C\C(=O)[C@](C)(O)[C@@H]1OC(C)=O`, the Potency is 10 µM (active).

`CC(=O)C1=C(O)C2c3c[nH]c4cccc(c34)CC2C(C)(C)N(C)C1=O` (configuration not stated): the “activity change, negative = cytotoxicity” value is -18.5% (inactive).

On to `CC(C)N(CCCNC(=O)Nc1ccc(C(C)(C)C)cc1)C[C@H]1O[C@@H](n2cc(Br)c3c(N)ncnc32)[C@H](O)[C@@H]1O`, for which the “activity change, negative = cytotoxicity” value is -5.86% (inactive).

As for `O=C(c1ccc(F)c(F)c1Nc1ccc(I)cc1F)N1CC(O)(C2CCCCN2)C1` (configuration not stated), the “activity change, negative = cytotoxicity” value is -1.16% (inactive).

`O=[N+]([O-])c1ccc(-[n+]2nc(-c3ccccc3)nn2-c2ccc(I)cc2)cc1`: the “activity change, negative = cytotoxicity” value was -15.7% (inactive).

On to `CC(=O)N[C@@H](CC(=O)O)C(=O)N[C@@H](CCC(=O)O)C(=O)N[C@H](C(=O)N[C@@H](CC(=O)O)C(=O)Nc1ccc2c(C)cc(=O)oc2c1)C(C)C`, for which the “activity change, negative = cytotoxicity” value was -7.65% (inactive).

Regarding `CC1CCCC(SCC(O)C(=O)O)CC(=O)c2c(O)cc(O)cc2CC(=O)O1` (configuration not stated), the “activity change, negative = cytotoxicity” value is -26.4% [at 25.3 µM] (inactive).

In the case of `COc1ccccc1NC(=O)Nc1ccc2ccccc2c1`, the “activity change, negative = cytotoxicity” value was 0.461% (inactive).

For `Cn1cc(-c2cnc3ccc4ccc(CS(=O)(=O)NCc5ccccn5)cc4c(=O)c3c2)cn1`, the “activity change, negative = cytotoxicity” value is -18.3% (inactive).

Consider `C=C(C)[C@@H]1CC[C@]2(C(=O)O)CC[C@]3(C)C(CCC4[C@@]5(C)C[C@@H](O)[C@H](O)C(C)(C)C5CC[C@]43C)C12` (some centres not stated), for which the “activity change, negative = cytotoxicity” value was -5.38% [at 25.3 µM] (inactive).

Regarding `CCN(CCCOc1ccc2c(Nc3cc(CC(=O)Nc4cccc(F)c4)[nH]n3)ncnc2c1)CCOP(=O)(O)O`, the “activity change, negative = cytotoxicity” value was -3.46% (inactive).

`CCS(=O)(=O)N(Cc1cccnc1)c1cccc(-c2ccc(C#N)cc2)c1`: the “activity change, negative = cytotoxicity” value was 6.62% (inactive).

In the case of `CC(C)CCC[C@@H](C)[C@H]1CC[C@H]2[C@@H]3CC=C4C[C@@H](OC(=O)NCCN(C)C)CC[C@]4(C)[C@H]3CC[C@]12C`, the “activity change, negative = cytotoxicity” value is 16.5% (inactive).

Turning to `O=C(NNc1ccccc1)c1ccncc1`, the “activity change, negative = cytotoxicity” value was 24.1% (inactive).

In the case of `C=C1[C@@H](C)[C@H]2[C@H](Cc3c[nH]c4ccccc34)NC(=O)[C@]23C(=O)/C=C/C(=O)[C@H](O)/C(C)=C\[C@@H](C)C/C=C/[C@H]3[C@@H]1O`, the “activity change, negative = cytotoxicity” value is -16.9% [at 25.3 µM] (inactive).

Take `CNCc1ccc(C)c(NC(=O)c2ccc(Nc3nc(-c4ccccc4)c4ccccc4n3)cc2)c1`: the “activity change, negative = cytotoxicity” value was -4.02% (inactive).

For the compound `CC1CCC(n2c3cnccc3c3cnc(Nc4ccc5c(n4)CCN(C(=O)CO)C5)nc32)CC1` (configuration not stated), the “activity change, negative = cytotoxicity” value was 5.78% (inactive).

In the case of `COc1cc2ncnc(Nc3ccc(Oc4ccccc4)cc3)c2cc1OC`, the “activity change, negative = cytotoxicity” value was -9.4% (inactive).

The values above are taken from PubChem BioAssay (NCATS).
